Over roughly 110,000 compounds, “z-score” has its median near -0.1; the highest 2% begin near 2. The sample holds the highest values, similar compounds and a random draw of the others, so the mix is not that of the screen. Activity calls are given as the source filed them.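 How the source made its calls: active means z-score in the third read window above 3 or below -3; inactive means the rest.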

The target of the test is Metabotropic glutamate receptor 8 (Rattus norvegicus) (UniProt P70579). Put plainly: mGluR8 Gi/Go-coupled signaling modulation – cell-based, rat, thallium flux, HTS, primary screen (AID 488969). Particulars: HEK293 rat mGluR8, GIRK (G protein-gated inwardly rectifying potassium channel) thallium flux, FluoZin2; at 10 µM; stronger effect = higher value; submaximal glutamate (EC20) added with thallium.
Chain of Metabotropic glutamate receptor 8 (Rattus norvegicus) (P70579 whole entry, looked up): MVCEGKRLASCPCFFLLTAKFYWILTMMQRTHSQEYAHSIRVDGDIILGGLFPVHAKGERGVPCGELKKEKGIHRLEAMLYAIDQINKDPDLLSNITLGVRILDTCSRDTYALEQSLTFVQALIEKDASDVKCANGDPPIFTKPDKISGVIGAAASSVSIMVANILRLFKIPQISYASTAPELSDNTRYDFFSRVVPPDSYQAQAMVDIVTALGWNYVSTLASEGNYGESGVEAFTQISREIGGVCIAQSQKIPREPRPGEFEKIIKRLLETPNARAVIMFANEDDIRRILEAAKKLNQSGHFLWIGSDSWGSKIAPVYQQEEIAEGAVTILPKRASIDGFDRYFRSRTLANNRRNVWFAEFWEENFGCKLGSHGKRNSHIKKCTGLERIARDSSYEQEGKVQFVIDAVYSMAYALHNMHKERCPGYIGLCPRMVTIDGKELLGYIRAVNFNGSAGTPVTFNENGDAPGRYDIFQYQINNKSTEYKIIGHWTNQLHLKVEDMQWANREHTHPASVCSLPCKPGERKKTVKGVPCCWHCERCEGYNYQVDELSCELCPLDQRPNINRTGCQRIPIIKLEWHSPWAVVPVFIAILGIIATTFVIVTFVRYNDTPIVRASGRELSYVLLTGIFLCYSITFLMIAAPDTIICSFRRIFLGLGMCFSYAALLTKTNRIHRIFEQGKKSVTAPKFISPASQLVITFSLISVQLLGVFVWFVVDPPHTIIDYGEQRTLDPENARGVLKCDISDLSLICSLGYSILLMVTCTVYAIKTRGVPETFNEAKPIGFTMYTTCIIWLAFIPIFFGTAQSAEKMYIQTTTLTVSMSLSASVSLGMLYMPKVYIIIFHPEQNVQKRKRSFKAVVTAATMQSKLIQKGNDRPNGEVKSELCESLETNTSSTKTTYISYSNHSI
Consider `O=C(O)CCc1ccc(S(=O)(=O)N2CCOCC2)cc1`, for which the z-score was 0.0366.
As for `CC(C)C(C)(C#N)NC(=O)CSc1ncnc2sc(-c3ccccc3)cc12` (stereo not given), the z-score is 4.81 (active).
To `CC(=O)Nc1ccc(SCC(=O)c2cc(C)n(C)c2C)cc1` belongs -0.0734; to `COc1ccc(CCNC(=O)c2ccc(CN3CCC(Cc4ccccc4)CC3)cc2)cc1`, -0.304.
The same measure for `Cc1ccc(NC(=O)COc2cccnc2[N+](=O)[O-])cc1S(=O)(=O)N1CCCCC1`: 4.45 (active); for `CCN(CC)S(=O)(=O)c1ccc(C(=O)NCc2n[nH]c(=S)n2-c2ccccc2OC)cc1`: -0.0139.
The same measure for `Cc1ccccc1-c1nc(CN2CCC(C(=O)NCCCN3CCOCC3)CC2)c(C)o1`: -0.636; for `O=C(Nc1ccccc1C(=O)NCc1ccccc1)c1ccccc1`: -0.543; for `Cc1ccc(S(=O)(=O)c2nc(S(C)(=O)=O)sc2N(C)C)cc1`: 0.113.
Turning to `COc1cc2cc(CN(CCc3ccccc3C)C(=S)NCCCN(C)C)c(=O)[nH]c2cc1OC`, the z-score is 0.66.
To `O=C(NCc1ccccc1)c1sc(=S)n2c1[nH]c(=O)c1ccccc12` belongs -0.316; to `COc1ccc(-c2noc(CCC(=O)Nc3cc(Cl)c(OC)cc3OC)n2)cc1`, -0.134; to `O=c1c2ccccc2nc(COc2ccccc2)n1/N=C/c1c[nH]c2ccccc12`, -0.533.
For the compound `Cc1ccc(NC(=S)NCc2ccccc2)cc1[N+](=O)[O-]`, the z-score is 3.51 (active).
Compound `C=CCN(CC=C)C(=S)NCCc1ccc(OC)c(OC)c1` returned a z-score of -0.0119.
To `COc1cnc(-c2ccccn2)nc1Sc1ccc(Cl)cc1` belongs -0.328; to `CC(=O)N1CCN=C1SCc1ccc(Br)cc1`, 2.58.
The same measure for `Cc1cc(C)cc(NS(=O)(=O)c2ccc(NC(=S)NC(=O)c3cccs3)cc2)c1`: 0.901.
To `Cc1ccc(OCc2nc(-c3ccc(-n4cccc4)cc3)no2)cc1C` belongs -0.0508; to `O=C(NCCc1csc(-c2cccnc2)n1)c1cccc2ccccc12`, 0.472; to `COc1ccc(C(=O)C2CCN(C(=O)c3ccc(C)cc3)CC2)cc1`, -0.285.
`Cc1cc(C)c2c(N)c(C(=O)c3cccc(Cl)c3)sc2n1` yielded a z-score of -0.231.
As for `NNc1nc2c(F)cc(F)cc2s1`, the z-score amounted to -0.193.
To `CCCOc1ccc(N2C(=O)CC(SC(=NC)Nc3ccc(F)cc3)C2=O)cc1` (stereo not given) belongs -0.0553; to `Fc1ccc(NC(=S)NN=C2CCCCCC2)cc1`, 12 (active); to `COC(=O)c1ccc(CSc2nnc(Nc3cccc(OC)c3)s2)o1`, 0.67.
`NNC(=O)c1cnn(Cc2ccccc2)c1N` came in with a z-score of 0.0742.
The same measure for `Cc1c(N2C(=O)CS/C2=N\N=C\c2ccccc2O)c(=O)n(-c2ccccc2)n1C`: 3.28 (active).
To `C=CCN1C(=O)/C(=C2/Sc3ccccc3N2C)SC1=Nc1ccccc1C` belongs -0.792.
For `Fc1ccc2nc(-c3ccccc3)nc(SCc3nnc(-c4ccccc4)o3)c2c1`, the z-score was 14.3 (active).
To `O=C(NC(=S)NCCN1CCOCC1)c1ccccc1Cl` belongs -0.177; to `CCNC(=S)N1CCN(c2ccc([N+](=O)[O-])cc2)CC1`, 0.99.
To `Cc1cnc(NC(=O)COc2cccc3c2OC(C)(C)C3)s1` belongs 0.713; to `CC(=O)Nc1nc2c(F)cccc2s1`, 0.033.
To `O=C(COc1ccccc1)N1CCN(S(=O)(=O)Cc2ccccc2)CC1` belongs 0.0406; to `CC1CCC(NC(=O)Cn2cc3c(n2)CCCC3)CC1` (stereo not given), 2.79; to `Cc1cc(C)n(-c2ccc(C(=O)OCC(=O)Nc3ccc(S(=O)(=O)N4CCCCC4)cc3)cc2)n1`, -0.00692.
For `CC1CC(C)CN(Cc2nc(N)nc(Nc3ccccc3)n2)C1` (stereo not given), the z-score came out at 0.639.
Compound `Cc1ccc(Nc2n[nH]c(C)c2[N+](=O)[O-])cc1C` yielded a z-score of 2.51.
The same measure for `O=C(Nc1ccc(F)cc1)C(c1ccccc1)N1CCN(C(=O)c2ccco2)CC1` (stereo not given): -0.404; for `O=C(CSc1nc(-c2cccs2)cc(C(F)(F)F)n1)NCc1ccccc1`: -0.654.
To `O=C(CSc1nc2cc(C(F)(F)F)ccc2n1Cc1ccccc1)NC1CCS(=O)(=O)C1` (stereo not given) belongs -0.137; to `CCCSc1nnc(-c2cnn(-c3ccccc3)c2-n2cccc2)n1C`, -0.0552; to `Cc1cc(Cl)ccc1OCc1n[nH]c(=S)n1C1CCCCC1`, 7.67 (active).
Compound `CCOC(=O)N1CCN(C(=O)c2ccc3c(=O)n(Cc4ccc(OC)cc4)c(=S)[nH]c3c2)CC1` registered a z-score of -0.232.
`c1ccc(COc2ccc(OCCCN3CCCC3)cc2)cc1` displayed a z-score of 0.306.
To `O=C(CSc1nc2ccsc2c(=O)n1NC(=O)c1ccccc1)Nc1nccs1` belongs -0.202; to `CC(=O)c1cccc(S(=O)(=O)NCC2CCCCC2)c1`, 0.0227.
`Oc1ccc(Br)cc1/C=N/n1cnc2ccccc21`: the z-score was found to be 2.45.
To `CCN1/C(=C2\C(=O)N(C)C(=S)N2C)C=Cc2ccccc21` belongs -0.543.
For the compound `Cc1ccc2[nH]c(=O)c3cc(C(=O)NCCN4CCN(C)CC4)sc3c2c1`, the z-score is 0.666.
With `Cc1cc(C(=O)Nc2ccc(S(=O)(=O)Nc3onc(C)c3C)cc2)c(C)o1`, the z-score was 0.0164.
Turning to `COc1cc2[nH]c(=O)n(CCCCCC(=O)N3CCN(c4ccccc4)CC3)c(=O)c2cc1OC`, the z-score came to -0.317.
`COc1ccc(C(=O)COC(=O)CNC(=O)c2cc(OC)cc(OC)c2)cc1`: the z-score was -0.208.
To `O=C(NC(=S)NNC(=O)c1ccc(Cl)cc1Cl)c1cccnc1` belongs -0.129; to `CCNC(=O)C1CCCN1S(=O)(=O)c1ccc(C)cc1` (stereo not given), -0.513; to `Cc1nnc(SCC(=O)Nc2ccccc2N2CCOCC2)s1`, -0.0127.
Turning to `Cc1nnc(NC(=O)c2ccco2)s1`, the z-score is 3.93 (active).
To `COc1ccc(Cl)cc1NC(=O)NC(C)c1ccncc1` (stereo not given) belongs -0.275.
To `COC(=O)c1ccccc1NC(=S)N(Cc1ccc2c(c1)OCO2)Cc1cc2cc(OC)ccc2[nH]c1=O` belongs -0.529.
To `Cn1nnc2cc(C(=O)NCc3ccco3)ccc21` belongs 0.326; to `CCc1ccc2nc(N3C(=O)C(O)=C(C(=O)c4ccco4)C3c3cccs3)sc2c1` (stereo not given), -1.1.
As to `O=C(CN1CCOCCOCCOCCOCC1)Nc1ccccc1`, the z-score was 0.356.
The same measure for `CCOC(=O)c1ccc(NC(=O)COC(=O)Cc2csc(-c3ccccc3)n2)cc1`: -0.252.
To `O=C(NC(=S)Nc1ccc(N2CCCCC2)c(Cl)c1)c1cccs1` belongs 8.72 (active); to `O=C(c1ccc2snnc2c1)N1CCN(c2ccccn2)CC1`, -0.329.
The same measure for `O=C(O)C1CC(=O)n2c(nc3ccccc32)S1` (stereo not given): 0.555; for `CCOC(=O)c1ccc(NC(=O)CN2C(=O)C(C)SC(C)C2=O)cc1` (stereo not given): -0.088.
For `COc1ccccc1Nc1ccc(Nc2ccccc2OC)nn1`, the z-score was 2.82.
To `Cc1sc2ncnc(N3CCOCC3)c2c1C` belongs -0.134; to `Cc1ccc(S(=O)(=O)N2CCOCC2)cc1C(=O)Nc1ccc2c(c1)CCC2`, -0.205; to `COc1ccc(C)cc1NC(=O)C(=O)NNC(=O)c1ccco1`, 4.89 (active).
The same measure for `O=C1CC(c2cccc(Br)c2)c2cc3c(cc2N1)CCC3` (stereo not given): -0.00205; for `Cc1ccc(NC(=O)c2cc(-c3ccccc3)nn2-c2ccccc2)c(Br)c1`: 0.496; for `CCC(C)NC(=O)CN1C(=O)CC(C)(C)S(=O)(=O)c2ccccc21` (stereo not given): 4.26 (active).
The same measure for `O=C(NCC1CCCO1)C1CCN(S(=O)(=O)c2cccc3cccnc23)CC1` (stereo not given): -0.104; for `CC(=O)OC1COC(n2ccc3cc([N+](=O)[O-])ccc32)C(OC(C)=O)C1OC(C)=O` (stereo not given): 0.0746.
Turning to `COc1ccc(OC)c(NC(=O)C(=O)NNC(=O)c2cccs2)c1`, the z-score turned out to be 1.69.
The same measure for `CCOC(=O)c1ccc(NC(=O)CSc2nnc(COc3ccccc3)n2C)cc1`: -0.177; for `COc1ccc(C2CC(c3ccc(Cl)cc3Cl)Nc3nc(N)nn32)cc1` (stereo not given): 1.46; for `FC(F)Sc1ccc(NC(=S)NC2CCC(NC(=S)Nc3ccc(SC(F)F)cc3)CC2)cc1` (stereo not given): -0.2.
To `Cc1occc1C(=O)N/N=C/c1cccs1` belongs 0.00925; to `C=CCn1c(SCc2ccccc2)nc(O)cc1=O`, 2.19.
The same measure for `Cc1cc(C)c(C)c(S(=O)(=O)NCc2ccc(C(=O)N3CCCCC3)cc2)c1C`: 0.249; for `O=C(NC(=S)N1CCc2ccccc21)c1ccccc1`: 7.58 (active); for `O=C(Nc1cccc(Cl)c1)Nc1nnc(-c2ccncc2)s1`: -0.194.
On to `COc1ccc(OCCn2nnc(-c3ccc(Cl)cc3)n2)cc1`, for which the z-score was found to be 0.195.
To `CN(C)S(=O)(=O)c1cccc(NC(=O)COc2cccc(C#N)c2)c1` belongs 3.82 (active); to `C=C(C)C1CC=C(C)/C(=N\NC(=S)Nc2ccc(C)cc2)C1` (stereo not given), 0.799; to `Cc1cc(C)cc(-n2c(SCC(=O)Nc3cccc(S(=O)(=O)NC4=NCCCCC4)c3)nc3ccccc3c2=O)c1`, -0.139.
`CCCn1nnc(NC(=O)COc2ccc(CC)cc2)n1` gave a z-score of -0.0151.
On to `Cc1ccc(OCC(=O)c2ccc3c(c2)CCCC3)cc1C`, for which the z-score is -0.12.
To `O=S(=O)(N/N=C/c1ccc(OC2CSC2)cc1)c1ccccc1` belongs -0.00217.
To `Cc1cc(C)cc(-n2c(SC(C)C(=O)NCc3ccc4c(c3)OCO4)nc3ccccc3c2=O)c1` (stereo not given) belongs -0.19; to `COc1ccc(NC(=O)c2ccc3snnc3c2)cc1`, -0.112; to `O=C(Nc1cc(Cl)ccc1Oc1ccccc1)c1ccc(F)cc1`, -0.256.
To `CN(C)CCCOc1ccc(C(C)(C)c2ccccc2)cc1` belongs 3.07 (active); to `COCCn1c(SCc2nc3sc(C(=O)OC)c(C)c3c(=O)[nH]2)nc2ccccc21`, 0.877; to `CN(C(=O)c1ccccc1Cl)C1CCCCC1`, 0.549.
Turning to `Cc1ccc(S(=O)(=O)N(C)Cc2cc3ccccc3[nH]c2=O)cc1`, the z-score was found to be -0.0752.
To `O=C(Nc1cc(C(F)(F)F)ccc1F)C1CCC1` belongs 0.411; to `Cc1ccc(NC(=O)c2ccc(CSc3nnnn3C)cc2)cc1`, -0.174.
The same measure for `CC(C)Cn1c(=O)c(C2=NS(=O)(=O)c3ccccc3N2)c(O)c2ccccc21`: 5.83 (active); for `Cc1cc(C)c(OCCCCCNCCO)c(C)c1`: 1.43; for `COc1ccc(C(=O)Nc2ccc(Oc3ncnc4sc(-c5ccccc5)cc34)cc2)cc1OC`: 4.83 (active).
Compound `O=C(OCc1ccc([N+](=O)[O-])cc1)c1ccc(N2CCCC2)c([N+](=O)[O-])c1` had a z-score of 0.344.
To `Cn1c(=O)c2c(ncn2CC(=O)N/N=C/C(Br)=C/c2ccccc2)n(C)c1=O` belongs 0.116; to `Cc1cc(=O)n2[nH]c(-c3ccccc3)cc2n1`, -0.312; to `CCCc1cc(-c2n[nH]c(=S)n2C(C)c2ccccc2)cs1` (stereo not given), 10.9 (active).
To `Cc1cccc(NC(=S)NN(Cc2ccccc2)c2ccccc2)c1C` belongs -0.141; to `CCCCCN(C(=O)CN(C)Cc1ccc(OC)cc1OC)c1c(N)n(CCCC)c(=O)[nH]c1=O`, 0.0701; to `CCOC(=O)NC(NC(=O)OCC)C(=O)c1ccccc1`, -0.227.
The same measure for `Cc1onc(-c2c(F)cccc2Cl)c1C(=O)N1C=CC(C(F)(F)F)=NCC1`: -0.013; for `O=C(Nc1ccc(SC(F)F)cc1)C12CCC(CC1)C2`: 3.38 (active); for `CC(=O)Nc1ccc(C(=O)N/N=C/c2cccnc2)cc1`: -0.709.

The values above are taken from PubChem BioAssay AID488969 (Vanderbilt High Throughput Screening Facility, 2010).
